CSC inhib – cancer stem cell inhibition; AID 2717; actives 1.1% (n = 300,000); cancer stem cell-like cells viability, luminescence; inhibition, % at 7.5 µM; in the data active = inhibition above about 75%; inconclusive = no clear call, values can overlap the other calls; tested in HMLE shEcad cells
PP5 inh – inhibitors of human protein phosphatase 5 (PP5). P53041. purified PP5c, OMFP substrate fluorescence. inhibition, % at 6.7 µM. actives 0.18% (n = 320,000). AID 1987;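 active = inhibition above the campaign's mean inhibition across all tested compounds plus 3 SD, cut at about 9.5% in these data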
PP1 counter – counter-screen for PP5 inhibitors: inhibitors of human PP1-alpha; P62136; purified PP1alpha, OMFP fluorescence; inhibition, % at 6.7 µM; actives 0.9% (n = 320,000);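 active = inhibition above the mean inhibition of all tested compounds plus 3 SD, computed separately for each screening campaign, cut at about 15% in these data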
Target sequence (P62136 whole entry, looked up): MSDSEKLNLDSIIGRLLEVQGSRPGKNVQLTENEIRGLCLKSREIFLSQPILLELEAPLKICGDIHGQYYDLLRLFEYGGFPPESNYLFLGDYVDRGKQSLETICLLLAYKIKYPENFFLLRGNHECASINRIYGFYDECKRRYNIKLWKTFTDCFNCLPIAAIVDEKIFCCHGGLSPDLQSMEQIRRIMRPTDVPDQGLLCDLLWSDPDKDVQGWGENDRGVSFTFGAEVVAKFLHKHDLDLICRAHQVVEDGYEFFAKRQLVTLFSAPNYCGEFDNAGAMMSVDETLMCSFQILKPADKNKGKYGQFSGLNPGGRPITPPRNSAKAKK
Calb FLC – C. albicans growth modulation with fluconazole. actives 0.57% (n = 300,000). AID 1979. growth inhibition, % (no concentration beside the values). C. albicans CaCi-2 (fluconazole-resistant clinical isolate) + fluconazole, Alamar Blue growth, 48 h;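 active = growth inhibition above about 58% in most replicates, limit read from the data, passing the limit was not always enough; inconclusive = exactly half the replicates above a set limit; inactive = most replicates below a set limit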;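 note: all wells also contain fluconazole at 8 µg/ml as a sub-toxic cotreatment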
Beta cell apopt – beta cell apoptosis inhibition; INS-1E cytokine-induced death, ATP luminescence, 48 h; percent of positive-control rescue, neutral wells zero; actives 0.8% (n = 300,000); protection from apoptosis, % (concentration not given with the values);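 active = Every replicate reaches about 75%, or at least half do and their mean reaches it too, limit read from the data; inconclusive = At least half of replicates reach the limit but their mean does not; inactive = Under half of replicates reach the limit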;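 note: higher means more ATP so stronger rescue from cytokine killing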
Mdm2 MdmX PPI – disrupts the human Mdm2-MdmX interaction; O15151+Q00987; SaOS-2 split-luciferase Mdm2/MdmX complementation, luminescence; inhibition, % at 8 µM; actives 3% (n = 330,000);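 active = inhibition of at least 50% at 8 µM in the primary screen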
Mdm2-MdmX conf – human Mdm2/MdmX binding inhibition, confirmed | shares compounds with Mdm2 MdmX PPI | luminescent assay | inhibition, % at 8 µM | actives 55% (n = 10,000); in the data active = inhibition above about 40%
FLuc counter – inhibits full-length luciferase, flagging false Mdm2/MdmX hits; shares compounds with Mdm2 MdmX PPI; inhibition, % at 8 µM; SaOS-2 full-length luciferase counterscreen, luminescence; actives 77% (n = 6,200);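 active = mean inhibition at 8 µM reaching about 37%, which flags the compound as non-specific, limit read from the data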;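 note: p53-null SaOS-2 cells with luciferase driven by a doxycycline-inducible promoter; compound on cells about two nights before reading with doxycycline added after day one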
Large screens that a line does not name were inactive (follow-up assays come after a bar, where shown). Compounds with a hit are over-represented: about 4.9% of the library has one in this group of screens.

O=C(Nc1nccs1)c1ccc(Cl)c([N+](=O)[O-])c1	none
Cc1cc(C(C)(C)C)cc(C)c1C[n+]1ccc2ccccc2c1	Beta cell apopt 111, Mdm2 MdmX PPI 51 | Mdm2-MdmX conf inactive
C[C@@H]1CN([C@@H](C)CO)C(=O)c2cc(N(C)C)ccc2O[C@@H]1CN(C)S(C)(=O)=O	none (no result: CSC inhib, PP5 inh, PP1 counter, Calb FLC)
O=C(Nc1ccccc1SCC1CSc2nc3ccccc3c(=O)n21)c1ccccc1 (stereo not drawn)	none
Oc1ccc(Nc2nc(N3CCCC3)c3ccccc3n2)cc1	Beta cell apopt 99, Mdm2 MdmX PPI 85 (no result: CSC inhib) | Mdm2-MdmX conf inactive
c1ccc(-c2ccc(-c3nc(-c4ccccn4)no3)cc2)cc1	Mdm2 MdmX PPI 96.6 | Mdm2-MdmX conf 88.8 | FLuc counter inactive
CC(NCCC(c1ccccc1)c1ccccc1)c1ccccc1 (stereo not drawn)	Mdm2 MdmX PPI 58 (no result: Calb FLC) | Mdm2-MdmX conf inactive
COc1ccc(-c2cc(C(F)(F)F)nc(S(=O)(=O)CCCC(=O)Nc3cccc(O)c3)n2)cc1OC	Mdm2 MdmX PPI 73 (no result: CSC inhib, PP5 inh, PP1 counter, Beta cell apopt) | Mdm2-MdmX conf inactive
CN1CCN(c2ccc([N+](=O)[O-])cc2C(=O)c2ccc(Cl)cc2)CC1	Mdm2 MdmX PPI 50 | Mdm2-MdmX conf 61 | FLuc counter 57
Cc1nnsc1SCCNC(=O)Nc1ccc(Cl)cc1	none
COC(=O)C1=C(C)N=c2s/c(=C3\C(=O)Nc4ccccc43)c(=O)n2C1c1ccccc1 (stereo not drawn)	none (no result: CSC inhib, PP5 inh, PP1 counter, Beta cell apopt)
Cc1ccc(C)c(NC(=S)NNC(=O)c2cc3c(s2)CCC(C)C3)c1 (stereo not drawn)	none
C/C(=N/NC(=O)c1sc(=S)n(C)c1C)c1ccccc1	Mdm2 MdmX PPI 53 | Mdm2-MdmX conf inactive
CC(C)C[C@H](NC(=O)c1nc[nH]c1C(=O)N[C@@H](CCCCN)C(=O)OC(C)(C)C)C(=O)OC(C)(C)C	none (no result: PP5 inh, PP1 counter, Calb FLC)
Cc1cc(NC(=O)CCS(=O)(=O)c2nc(-c3ccccc3)cc(C(F)(F)F)n2)no1	Mdm2 MdmX PPI 88 (no result: Calb FLC) | Mdm2-MdmX conf 78 | FLuc counter 43
COc1ccc(NC(=O)c2oc3ccccc3c2NC(=O)COc2ccccc2OC)c(OC)c1	Mdm2 MdmX PPI 70 | Mdm2-MdmX conf inactive
O=C(NNC(=O)c1ccc(Cl)cc1Cl)Nc1ccccc1	none
COc1ccc(C(C)(C)C)cc1NC(=O)c1[nH]c(C)c(C(C)=O)c1C	Mdm2 MdmX PPI 54 | Mdm2-MdmX conf inactive
CCc1nn(CC(=O)NC2CCN(Cc3ccccc3)CC2)c(=O)c2cc3cc(F)ccc3n12	Mdm2 MdmX PPI 58 | Mdm2-MdmX conf inactive
CCOC(CNC(=O)Cc1c(C)nc2c(-c3ccccc3)c(C)nn2c1C)OCC	none
COc1ccc(Nc2ccnc3ccccc23)cc1	Mdm2 MdmX PPI 65 | Mdm2-MdmX conf 57 | FLuc counter inactive
COc1ccc(N2CCN(C(=O)c3ccc4c(c3)[nH]c(=S)n3c5ccccc5nc43)CC2)cc1	none
COc1ccc(/C=N/NC(=O)CCSc2nc3ccccc3s2)cc1OC	none
CCC[C@@H](CNC)NC[C@H](Cc1ccccc1)NCCCCc1ccccc1	CSC inhib 132.8, Mdm2 MdmX PPI 97.2 | Mdm2-MdmX conf 82.8 | FLuc counter 54.7
CC1=NOC(=O)/C1=C\c1ccc(-c2cc(Cl)ccc2Cl)o1	CSC inhib 87, Beta cell apopt 101, Mdm2 MdmX PPI 100 | Mdm2-MdmX conf inactive
COc1ccc(Cn2cnc3c4cc(F)ccc4n(C)c3c2=O)cc1	Mdm2 MdmX PPI 65 | Mdm2-MdmX conf inactive
COc1ccccc1N(CC(=O)Nc1cc(C)on1)S(=O)(=O)c1cccc(C(F)(F)F)c1	none (no result: CSC inhib, Calb FLC)
Cc1nn(-c2ccccc2)c(Cl)c1/C=N/NC(=O)c1[nH]ncc1Br	none
COc1ccc2c(C(=O)NCc3ccc4c(c3)OCO4)c(-c3ccc(S(C)(=O)=O)cc3)sc2c1	Beta cell apopt inconclusive, Mdm2 MdmX PPI 84 (no result: CSC inhib, PP5 inh, PP1 counter, Calb FLC) | Mdm2-MdmX conf inactive
O=C(CN1C(=O)NC2(CCCC2)C1=O)OCCOc1ccccc1Cl	none
O=C(Nc1nc(-c2ccccn2)cs1)c1ccco1	PP1 counter 16, Mdm2 MdmX PPI 51 | Mdm2-MdmX conf inactive
Cc1ccccc1-c1nc(CN2CCC(C(=O)NC3CCCCC3)CC2)c(C)o1	none
CC1Cc2ccccc2N1C(=O)CSc1nc2c(c(=O)n(C)c(=O)n2C)n1Cc1ccc(F)cc1 (stereo not drawn)	Mdm2 MdmX PPI 72 | Mdm2-MdmX conf 47 | FLuc counter 71
O=C(Nc1ccccc1)/C(=C/c1ccc([N+](=O)[O-])cc1)NC(=O)c1ccco1	Mdm2 MdmX PPI 67 (no result: Beta cell apopt) | Mdm2-MdmX conf inactive
CCNc1nc(NCC)n2c(SCC(=O)c3ccccc3Cl)nnc2n1	none
C=CCn1c(=NC(=O)c2ccc(S(=O)(=O)N3CCc4ccccc4C3)cc2)sc2cc(S(N)(=O)=O)ccc21	Calb FLC inconclusive (no result: CSC inhib)
COc1ccc(S(=O)(=O)Cc2ccc(C(=O)N3CCN(c4cccc(C)c4C)CC3)o2)cc1	Mdm2 MdmX PPI 63 (no result: Beta cell apopt) | Mdm2-MdmX conf 61 | FLuc counter 47
Cc1ccc2ncnc(Nc3ccccc3)c2c1	none
CCN(CC)C(=O)COc1ccc(-c2nnc(N3CCCCC3)c3ccccc23)cc1	none (no result: CSC inhib)
COc1ccc(NC(=O)C2CC(=O)N(Cc3ccco3)C2)cc1Cl (stereo not drawn)	none (no result: CSC inhib, Calb FLC)
O=C(NCCN1CCCCC1)Nc1cccc(F)c1	none
N#Cc1ccc(CN2CCN(C(=O)c3ccc(S(=O)(=O)NCc4ccco4)cc3)CC2)cc1	none (no result: Calb FLC)
COc1ccccc1Nc1nc(NCCO)nc(N)c1[N+](=O)[O-]	Mdm2 MdmX PPI 62 | Mdm2-MdmX conf inactive
CC(C)n1cnc2c(N(C)c3cccc(Cl)c3)nc(N(CCO)CCO)nc21	none
Cc1ccsc1/C=N/NC(=O)Cc1cccn1C	none
CCn1c2ccccc2c2cc(NC(=O)c3cc(OC)c(OC)c(OC)c3)ccc21	Mdm2 MdmX PPI 69 (no result: CSC inhib, Beta cell apopt) | Mdm2-MdmX conf 62 | FLuc counter 119
NC(=O)c1nsc(C(=O)N(CC(=O)NC2CCCCC2)Cc2ccc(F)cc2)c1N	none
CCc1ccc(OCCNC(=O)c2ccccc2SCc2ccccc2)cc1	Mdm2 MdmX PPI 79.6 | Mdm2-MdmX conf 79.5 | FLuc counter 57.4
Cc1ccc(S(=O)(=O)c2c(N)n(/N=C/c3ccco3)c3nc4ccccc4nc23)cc1	Calb FLC inconclusive
COc1cccc(Cn2nc3c4cc(F)ccc4n(Cc4ccc(F)cc4)cc-3c2=O)c1	none (no result: CSC inhib, Beta cell apopt)
COc1ccc(/C=C2\Sc3ccc(C(=O)N4CCN(Cc5ccccc5)CC4)cc3N(C)C2=O)cc1OC	Mdm2 MdmX PPI 61.4 | Mdm2-MdmX conf inactive
CC(=O)NC(C)c1cc(F)c2cccnc2c1O (stereo not drawn)	none (no result: Calb FLC)
Clc1cccc(Nc2nc(-c3ccncc3)nc3ccccc23)c1	Mdm2 MdmX PPI 93.2 | Mdm2-MdmX conf 44.9 | FLuc counter inactive
O=C(Nc1ccc(S(=O)(=O)N2CCCC2)cc1)c1ccc([N+](=O)[O-])o1	Mdm2 MdmX PPI 67 (no result: PP5 inh, PP1 counter, Calb FLC) | Mdm2-MdmX conf inactive
